Tests used:
YSK1 = tested on: T1, YSK1; conditions: Compound Concentration (nM):1000
T1 construct: gene STK25

YSK4 = tested on: T2, YSK4; conditions: Compound Concentration (nM):1000
T2 construct: gene MAP3K19

ZAK = conditions: Compound Concentration (nM):1000
ZAP70 = conditions: Compound Concentration (nM):1000
p38-alpha = tested on: T3, p38-alpha; conditions: Compound Concentration (nM):1000
T3 construct: gene MAPK14

p38-beta = tested on: T4, p38-beta; conditions: Compound Concentration (nM):1000
T4 construct: gene MAPK11

p38-delta = tested on: T5, p38-delta; conditions: Compound Concentration (nM):1000
T5 construct: gene MAPK13

p38-gamma = tested on: T6, p38-gamma; conditions: Compound Concentration (nM):1000
T6 construct: gene MAPK12
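Throughout, for Percent Control: KINOMEscan scanMAX binding as percent activity remaining versus control; lower means stronger binding.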

Row | Compound | Percent Control (YSK1) [%] | Percent Control (YSK4) [%] | Percent Control (ZAK) [%] | Percent Control (ZAP70) [%] | Percent Control (p38-alpha) [%] | Percent Control (p38-beta) [%] | Percent Control (p38-delta) [%] | Percent Control (p38-gamma) [%] | Kinases covered (ACK1)
1 | CN(C)c1cc2c(Nc3ccc4c(cnn4Cc4ccccc4)c3)ncnc2cn1 [GW282974X] | 83 | 90 | 90 | 83 | 100 | 100 | 99 | 100 | –
2 | CNS(=O)(=O)c1ccc(N(C)C)c(Nc2ncnc3cc(OC)c(OC)cc23)c1 [GSK114] | – | – | – | – | – | – | – | – | ACK1
3 | NS(=O)(=O)c1ccc(N/N=C2\C(=O)Nc3ccc(-c4cnco4)cc32)cc1 [GW276655] | 59 | 1.9 | 80 | 88 | 100 | 100 | 99 | 66 | –
4 | CCS(=O)(=O)c1ccc(OC)c(Nc2ncc(-c3cccc(OC)c3)o2)c1 [GW580509X] | 81 | 96 | 100 | 100 | 100 | 100 | 100 | 100 | –
5 | NS(=O)(=O)c1ccc(N/N=C2\C(=O)Nc3ccc(C(=O)NCCc4c[nH]cn4)cc32)cc1 [GW300660X] | 84 | 3.7 | 96 | 79 | 100 | 100 | 100 | 84 | –
6 | COc1ccc2[nH]c3c4[nH]c5ccc(OC)cc5c4c4c(c3c2c1)C(=O)NC4=O [GW296115X] | 89 | 0 | 100 | 76 | 87 | 100 | 86 | 70 | –
7 | CC1=C(C(=O)Nc2ccc3[nH]ncc3c2)C(c2ccc3ccccc3c2)CC(=O)N1 (stereo not drawn) [GSK270822A] | 68 | 75 | 92 | 99 | 100 | 100 | 94 | 100 | –
8 | Cl.O=C(Nc1ccc(Oc2ccc3[nH]c(NC(=O)c4ccccc4)nc3c2)cc1)Nc1cc(C(F)(F)F)ccc1F [GW709042A] | 78 | 69 | 6.9 | 94 | 98 | 52 | 100 | 82 | –
9 | COc1ccc(COc2ccc(Cc3cnc(N)nc3N)cc2OC)cc1 [GW632580X] | 100 | 91 | 87 | 97 | 100 | 100 | 85 | 89 | –
10 | CN1CCN(C(=O)c2ccc(NC(=O)Nc3ccc(N(C)c4ccnc(Nc5ccc(CS(C)(=O)=O)cc5)n4)cc3)cc2)CC1.Cl [GW830263A] | 83 | 0 | 86 | 65 | 83 | 100 | 100 | 100 | –
11 | Cc1cc(O)cc(C)c1/C=C/c1cncc(C(N)=O)c1 [GW435821X] | 95 | 84 | 87 | 96 | 100 | 100 | 100 | 100 | –
12 | COc1cc2ncn(-c3cc(O[C@H](C)c4ccccc4Cl)c(C(N)=O)s3)c2cc1OC [GSK237701A] | 78 | 5.6 | 100 | 93 | 100 | 100 | 100 | 100 | –
13 | NS(=O)(=O)c1ccc(Nc2ncc(-c3ccccc3)o2)cc1 [GW572399X] | 54 | 30 | 100 | 100 | 100 | 100 | 100 | 100 | –
14 | COC(=O)Nc1nc2ccc(Oc3ccc(NC(=O)Nc4cc(C(F)(F)F)ccc4F)cc3)cc2s1.Cl [GW693917A] | 100 | 12 | 6.8 | 82 | 18 | 10 | 96 | 46 | –
15 | NS(=O)(=O)c1ccc(N/N=C2\C(=O)Nc3ccc(C(=O)NCc4ccncc4)cc32)cc1 [GW300657X] | 76 | 2.4 | 100 | 85 | 100 | 100 | 100 | 42 | –
16 | COc1ccc2c(-c3ccnc(Nc4cccc(OC(F)(F)F)c4)n3)cnn2n1 [GW810372X] | 85 | 39 | 69 | 86 | 100 | 100 | 100 | 77 | –
17 | Cl.O=C(Nc1ccc(Oc2ccc3[nH]c(NC(=O)c4ccco4)nc3c2)cc1)Nc1cc(C(F)(F)F)ccc1F [GW683134A] | 70 | 13 | 3.2 | 100 | 97 | 37 | 100 | 82 | –

— article PMC7826789 (International Journal of Molecular Sciences, 2021)
